# Test results published in PubChem BioAssay (NCATS).
# Results filed as inconclusive are left out. The source made the active and inactive calls. Calls follow the shape of the dose curve; as a rule, active = well fitted inhibition curve with a large enough effect; inconclusive = small, poorly fitted or top-dose-only effect; inactive = no such curve, though single readings can be large or run the other way.
# Test system: Zika virus NS2B-NS3 protease (unlinked)
# Assay: Optimization of GU AMC qHTS for Zika virus inhibitors: Unlinked NS2B-NS3 protease assay (AID 1347151); also: nearly all actives have a fitted effect of over 80% in size;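 as to activity change, negative = inhibition: 0% = no-inhibitor control and -100% = no-enzyme control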
# Conditions: recombinant ZIKV NS2B-NS3 protease, fluorogenic AMC substrate; series mostly up to 52.5 µM; activity change, negative = inhibition: at the top concentration
# Procedure, shortened: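 Percent inhibition is derived from the 15-min change in AMC fluorescence, normalized against no-inhibitor and no-enzyme controls, then fitted to a 4-parameter Hill curve. Aprotinin was the intraplate control.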
# Potency is read from the fitted curve at half-maximal effect.
Structure (SMILES),"activity change, negative = inhibition",Potency
CN1C2CCC1CC(OC(c1ccccc1)c1ccccc1N)C2 (stereo not given),3.43% (inactive),–
CC1(C(=O)O)C2CCC(O2)C1(C)C(=O)O (stereo not given),1.41% (inactive),–
CCn1cnc2c(Nc3cccc(Cl)c3)nc(N[C@@H]3CCCC[C@@H]3N)nc21,5.12% (inactive),–
CNc1ccc2oc(C[C@H]3O[C@@]4(CC[C@H]3C)O[C@H]([C@H](C)C(=O)c3ccc[nH]3)[C@H](C)C[C@H]4C)nc2c1C(=O)O,–,23.8 µM (active)
NC(N)=NOCC[C@H](N)C(=O)O,3.52% (inactive),–
NC(C(=O)O)c1cc(=O)[nH]o1 (stereo not given),0.684% (inactive),–
C[N+](C)(C)CC#CCN1CCCC1=O,-9.5% (inactive),–
NNC(=O)c1ccc(O)cc1,4.6% (inactive),–
COc1ccc(CNC(=O)/C=C/c2ccc3[nH]cc(CCN(C)C)c3c2)cc1,-5.46% (inactive),–
O=c1ccc2[nH]cc(C3=CCNCC3)c2[nH]1,–,37.7 µM (active)
